Compounds without any hit were thinned out: in the full panel of roughly 83,000, 20% have a hit.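 Negative percent growth values reflect cell death: -40 means 40% of the cells present at the start died, and -100 means all died.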 A number with no mark means an inactive call. Active and inactive are the calls of the source. How the source made its calls: active means growth percent below 10; inactive means the rest.
Legend:
Assay in all cases: NCI-60 one-dose screen, 48 h (100 = growth as untreated, 0 = no growth, -100 = all killed)
Settings in all cases: 10 µM unless noted
[1] = tested on: HCT-15 colon
[2] = tested on: HT29 colon
[3] = tested on: SNB-75 CNS
[4] = tested on: SNB-19 CNS
[5] = tested on: U251 CNS
[6] = tested on: PC-3 prostate
[7] = tested on: UACC-62 melanoma
[8] = tested on: LOX IMVI melanoma
[9] = tested on: SK-MEL-28 melanoma
[10] = tested on: SK-MEL-2 melanoma
[11] = tested on: EKVX NSCLC
[12] = tested on: SN12C renal
[13] = tested on: UO-31 renal
[14] = tested on: TK-10 renal
[15] = tested on: ACHN renal
[16] = tested on: CAKI-1 renal
[17] = tested on: A498 renal
[18] = tested on: CCRF-CEM leukemia
[19] = tested on: MOLT-4 leukemia
[20] = tested on: SK-MEL-5 melanoma

| Structure (SMILES) | growth [1] | growth [2] | growth [3] | growth [4] | growth [5] | growth [6] | growth [7] | growth [8] | growth [9] | growth [10] | growth [11] | growth [12] | growth [13] | growth [14] | growth [15] | growth [16] | growth [17] | growth [18] | growth [19] | growth [20] |
| --- | --- | --- | --- | --- | --- | --- | --- | --- | --- | --- | --- | --- | --- | --- | --- | --- | --- | --- | --- | --- |
| CCCCN(Cc1ccc(C(=O)NO)cc1)C(=O)Nc1ccc(OCCCCCCCCCn2cc(CCCCC(=O)N[C@H](C(=O)N3C[C@H](O)C[C@H]3C(=O)NCc3ccc(-c4scnc4C)cc3)C(C)(C)C)nn2)cc1 | 88.7% | 19.8% | 34.6% | 29.5% | 34.8% | 27.8% | 35.9% | 23.2% | 62.8% | 90.6% | 72.1% | 31% | 70.8% | 87.6% | 105% | 61.7% | 66.5% | 13% | 14.5% |  |
| Cn1ncc2c(Nc3ccc(Br)cc3)nc(Nc3ccc(Br)cc3)nc21 | 22.4% | 33.4% | 66.9% | 71.4% | 33.4% |  | 56.1% | -5.28% (active) | 50.1% |  | 41% | 47.1% | 68.3% | 73.1% | 40.1% | 37.7% |  | 27.8% | 26.7% | 47.6% |
| CC(=O)Nc1ccc(-c2cc3c(NCc4ccc(F)cc4)ncnc3s2)cc1 | 88.8% | 102% | 70.1% | 57.8% | 77.6% | 81% | 73% | 82.4% | 93.5% | 95.4% | 67.5% | 72.6% | 62.2% | 70.5% | 65.5% | 61.6% | 61.9% | 96.3% | 95.3% |  |
| Cc1c(Cl)cccc1NS(=O)(=O)c1ccccc1 | 97.3% | 99.8% | 87.9% | 106% | 106% |  | 102% | 104% | 99% | 132% | 114% |  | 90.4% | 104% | 98.4% | 116% |  | 124% | 102% | 96.7% |
| C=C1C(=O)O[C@H]2[C@H]1CC/C(COC(=O)/C=C\C(=O)NCc1ccc(Cn3c(=O)sn(CCCI)c3=O)cc1)=C\CC[C@@]1(C)O[C@@H]21 | -38% (active) | -30.1% (active) | -63.9% (active) | 1.92% (active) | -72% (active) | -70.6% (active) | -98.2% (active) | -83.2% (active) | -94.7% (active) | -64.4% (active) |  | -90.8% (active) | -100% (active) |  | -100% (active) | -78.6% (active) | -17.6% (active) | -21.1% (active) | -30% (active) |  |
| O=C1C=CC(=Nc2cc(Br)c(O)c(Br)c2)C=C1 | 65.1% | 62% | 68.3% | 96.8% | 43.7% |  | 67.6% | 48.6% | 75.1% | 65.2% | 90.7% | 78.7% | 56.3% | 93.8% | 68.4% | 82.8% | 97.2% | 7.46% (active) | -28.9% (active) | 87.4% |
| COc1ccc(OC)c(/C=C2\COc3ccc(O)cc3C2=O)c1 | 78.5% | 45.9% | 116% | 84.5% | 84.6% | 95.2% | 84.3% | 51.3% | 94.9% | 100% |  | 84.1% | 86.6% | 97% | 78.9% | 95.7% |  | 5.83% (active) | 64.9% |  |
| CCOC(=O)c1sc(-c2ccc(OS(=O)(=O)c3ccc(C(C)(C)C)cc3)c(C=O)c2)nc1C | 12.5% | 19.7% | 22.9% | 29.7% | 26% | 16.2% | 46.1% | 43.3% | 81.9% |  | 40.2% | 32.1% | 29.9% | 55.8% | 26.6% | 20.5% | 57% | 29.9% | 20.5% |  |
| Cn1cc(-c2ccc3nc(-c4ccc(CC(=O)Nc5cc(C(C)(C)C)no5)cc4)cnc3c2)cn1 | 11.5% [30 µM] | 58.4% [30 µM] | 26.5% [30 µM] | 53.6% [30 µM] | 37.3% [30 µM] | 40.2% [30 µM] | 9.8% [30 µM] (active) | 20.1% [30 µM] | 37.5% [30 µM] | 22.2% [30 µM] |  | 3.38% [30 µM] (active) | 7.7% [30 µM] (active) | 63.5% [30 µM] | 5.16% [30 µM] (active) | 6.29% [30 µM] (active) | -4.96% [30 µM] (active) | 45.9% [30 µM] | 22.1% [30 µM] |  |
| COc1ccc(-c2nc3sccn3c2/C=C/C(=O)c2c[nH]c3ccccc23)cc1 | 60.5% | 79.7% | 39.1% | 92.2% | 46.2% |  | 76.1% | 37.5% | 76.7% | 90.9% | 58.3% | 71.7% | 82.7% | 73% | 40.6% | 49.6% |  | 90.9% | -5.59% (active) | 58.8% |
| COc1ccc(/C(C)=C(\c2ccc(Cl)cc2)c2ccc(OCCN3CCCC3)cc2)cc1F | 1.16% (active) | -10.5% (active) | 47.6% | 42.8% | 19.1% | 30% | -30.2% (active) | -88.3% (active) | -42.1% (active) | 59.9% | 47% |  | 28.9% | 62% | 50.9% | 22% | 68% | 31.2% | -5.27% (active) |  |
| COc1ccc(/C=C2\COc3ccc(O)cc3C2=O)c(OC)c1 | 34.4% | 38.2% | 47.5% | 55.3% | 50.3% | 57.2% | 50% | 45.4% | 64% | 55.9% | 70.5% | 52.7% | 74.9% | 91.9% | 85.2% | 59.3% | 92.4% | 4.96% (active) | 36.8% |  |
| Cn1ccnc1C(=O)/C=C/c1ccc(C(=O)Nc2ccc(S(F)(F)(F)(F)F)cc2)cc1 | 3.65% (active) | 12% | 12.2% | 9.4% (active) | -6.93% (active) | 17.4% | 53.5% | -79.5% (active) | 79.5% | 62.7% | 26.3% | 7.07% (active) | 28.5% | 48.8% | 42.5% | 23.9% | 38.4% | 3.4% (active) | -5.05% (active) |  |
| CN(C)CCn1cc(-c2ccc3c(Nc4ccc(CC(=O)Nc5cccc(F)c5)cc4)ncnc3c2)cn1 | 22.1% [30 µM] | -40.7% [30 µM] (active) | -87% [30 µM] (active) | -60% [30 µM] (active) | -52.4% [30 µM] (active) | -25.2% [30 µM] (active) | -81.6% [30 µM] (active) | -50.2% [30 µM] (active) | -89.6% [30 µM] (active) | 37.2% [30 µM] |  | -91.4% [30 µM] (active) | -60% [30 µM] (active) | -58.5% [30 µM] (active) | -51.7% [30 µM] (active) | -15.8% [30 µM] (active) | 59.5% [30 µM] | -19.3% [30 µM] (active) | -30.6% [30 µM] (active) |  |

Reference: PubChem BioAssay (NCI)
